Records with an inconclusive call do not appear. The source holds several records for some structures; these can differ, active in one and inactive in another. The source made the active and inactive calls. The calls were made as follows: active = hit-call score of the fitted dose curve at least 0.9, where 1 is the maximum; inconclusive = response in the unintended direction; inactive = score below 0.9.
These compounds were tested against Glucocorticoid receptor (Homo sapiens) (UniProt P04150) (assay: NVS_NR_hGR: NovaScreen (NVS) Nuclear Receptor Binding Assay for human Glucocorticoid Receptor (GR) (AID 2283363)).
Experimental: NVS_NR_hGR is a biochemical, single-readout assay that uses extracted gene-proteins in a cell-free assay. Measurements were taken 16 hours after chemical dosing in a 96-well plate.NVS_NR_hGR is one of one assay component(s) measured or calculated from the NVS_NR_hGR assay. It is designed to make measurements of radioligand binding, a form of binding reporter, as detected with scintillation counting signals by Filter-based radiodetection technology.Data from the assay component NVS_NR_hGR was analyzed into 1 assay endpoint. This assay endpoint, NVS_NR_hGR, was analyzed in the positive analysis fitting direction relative to DMSO as the negative control and baseline of activity. Using a type of binding reporter, loss-of-signal activity can be used to understand changes in the binding as they relate to the gene NR3C1. Furthermore, this assay endpoint can be referred to as a primary readout, because the performed assay has only produced 1 assay endpoint. To generalize the intended target to other relatable targets, this assay endpoint is annotated to the nuclear receptor intended target family, where the subfamily is steroidal.
Binding assays used specific radioligands (tritiated, iodinated) with non-radioactive competitive displacement ligands in agonist or antagonist protocols (as indicated) and various reference compounds and inhibitors to titrate specific binding to receptors and transporters. Most enzyme assays (CYPs, kinases, phosphatases, proteases, HDACs) used recombinant protein and specific substrates (fluorescence mostly, some colorimetric and radioactive) and inhibitors, followed by a biochemical separation of substrate and product. All assays for the biochemical HTS were initially run in duplicate at a single concentration (10 uM for CYP450 assays and 25 uM for all others). […] Each assay was run with positive and negative controls, and concurrent controls on every plate. The follow-up (secondary) screen tested active chemical-pairs in concentration series, as well as a few additional assays not tested in the primary screen, some selected negative inactives, and several cases re-run in the concentration series for confirmatory purposes.

Chain of Glucocorticoid receptor (Homo sapiens) (P04150 whole entry, looked up): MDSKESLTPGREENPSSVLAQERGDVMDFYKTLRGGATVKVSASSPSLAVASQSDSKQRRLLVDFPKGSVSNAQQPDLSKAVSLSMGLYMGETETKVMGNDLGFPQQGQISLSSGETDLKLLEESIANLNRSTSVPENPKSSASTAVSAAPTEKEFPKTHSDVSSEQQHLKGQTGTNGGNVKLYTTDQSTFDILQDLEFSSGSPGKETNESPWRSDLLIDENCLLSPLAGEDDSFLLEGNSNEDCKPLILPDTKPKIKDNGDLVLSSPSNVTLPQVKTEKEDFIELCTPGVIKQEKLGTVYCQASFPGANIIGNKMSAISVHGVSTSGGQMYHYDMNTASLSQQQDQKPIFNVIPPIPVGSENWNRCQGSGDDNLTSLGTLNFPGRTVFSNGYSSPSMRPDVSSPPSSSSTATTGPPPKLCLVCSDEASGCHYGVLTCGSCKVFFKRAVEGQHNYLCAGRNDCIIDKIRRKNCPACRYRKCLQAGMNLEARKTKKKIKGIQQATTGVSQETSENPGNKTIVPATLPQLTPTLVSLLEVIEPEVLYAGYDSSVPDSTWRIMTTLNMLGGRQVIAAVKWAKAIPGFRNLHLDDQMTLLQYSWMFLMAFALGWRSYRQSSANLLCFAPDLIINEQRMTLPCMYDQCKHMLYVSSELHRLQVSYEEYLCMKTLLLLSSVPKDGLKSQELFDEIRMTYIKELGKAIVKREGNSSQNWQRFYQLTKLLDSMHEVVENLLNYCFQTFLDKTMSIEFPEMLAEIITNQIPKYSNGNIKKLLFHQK

Structure (SMILES) | outcome | AC50
CCCCCCOc1ccc(N)cc1 | inactive | –
CCOC(=O)/C=C\C(=O)OCC | inactive | –
C=C(C)C1CC=C(C)CC1 (configuration not stated) | inactive | –
CCc1cccc(CC)c1 | inactive | –
CC1=NN(c2ccc(S(=O)(=O)O)cc2)C(=O)C1N=Nc1ccccc1 (configuration not stated) | – | 12.8 µM (active)
CCCCCCCCCC[N+](C)(CCCCCCCCCC)CCC[Si](OC)(OC)OC | inactive | –
CC/C=C\C/C=C\C/C=C\CCCCCCCC(=O)OC | – | 8.39 µM (active)
CCCCC(=O)O | inactive | 8.11 µM (active)
CCCC(CC)c1ccccc1 (configuration not stated) | inactive | –
CO[Si](CCCS)(OC)OC | inactive | –
O=C(O)c1cc(O)c2ccccc2c1O | – | 9.52 µM (active)
O=c1c(O)c(-c2ccc(O)cc2O)oc2cc(O)cc(O)c12 | – | 25 µM (active)
O=S(=O)(O)c1ccc(N=Nc2c(O)ccc3ccccc23)cc1 | – | 17.2 µM (active)
C=C1C[C@H]2[C@@H]3C=C(C)C4=CC(=O)CC[C@]4(C)[C@H]3CC[C@]2(C)[C@@]1(OC(C)=O)C(C)=O | – | 0.00144 µM (active)
CC(C)[N+](C)(CCOC(=O)C1c2ccccc2Oc2ccccc21)C(C)C | inactive | –
CCCCCCCOC(=O)c1ccc(O)cc1 | – | 7.77 µM (active)
